In PubChem BioAssay AID1159580 (chemical genetic matrix, 2015):
“And” between values parts separate entries of the source, which are not always exact repeats. Equal values may be shown once. The whole screen tested about 5,500 compounds, of which about 2,000 (36%) were called active. Another 18% or so got no clear call; they are omitted. No stated cut-off is given here; in the data, active means normalized growth mostly below about 0.91 (no sharp cut-off); inconclusive means no clear call, values can overlap the other calls; inactive means mostly above about 0.92. This is one part of the list.

Assay: chemical genetic growth profiling, strain panel (AID 1159580);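 further: tested at 20 µM; growth read once vehicle control cultures reached saturation at 30 °C; 1 = growth at the plate median or of vehicle wells; lower values mean less growth of the strain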
Conditions: S. cerevisiae deletion strains, growth OD

Measured: normalized growth

CNCCC(Oc1ccc(C(F)(F)F)cc1)c1ccccc1 (stereo unspecified)
active: locus YDR137W, strain rgp1, hits give low values 1.2 [resistant]
inactive: locus YAL013W, strain DEP1, hits give low values 1 and 1.01 | locus YAL021C, strain ccr4, hits give low values 0.994 | locus YAL026C, strain drs2, hits give low values 0.991 | locus YAL030W, strain snc1, hits give low values 0.987 | locus YAL040C, strain CLN3, hits give low values 1.01 | locus YBL061C, strain skt5, hits give low values 0.986 | locus YBR009C, strain hhf1, hits give low values 0.99 | locus YBR021W, strain FUR4, hits give low values 0.967 | locus YBR023C, strain chs3, hits give low values 0.986 | locus YBR171W, strain sec66, hits give low values 0.991 | locus YBR229C, strain ROT2, hits give low values 1.01 | locus YBR231C, strain swc5, hits give low values 0.986 | locus YBR279W, strain paf1, hits give low values 0.985 | locus YCL011C, strain gbp2, hits give low values 0.991 | locus YCL016C, strain dcc1, hits give low values 0.995 | locus YCL029C, strain bik1, hits give low values 0.99 | locus YCL061C, strain MRC1 (second series), hits give low values 0.983 | locus YCL061C, strain MRC1, hits give low values 0.985 | locus YCL069W, strain vba3, hits give low values 0.998 | locus YCR088W, strain abp1, hits give low values 0.995 | locus YDL005C, strain med2, hits give low values 0.99 | locus YDL035C, strain GPR1, hits give low values 0.987 | locus YDL040C, strain nat1, hits give low values 0.985 | locus YDL074C, strain BRE1, hits give low values 0.993 | locus YDL101C, strain DUN1, hits give low values 1.02 | locus YDL134C, strain PPH21, hits give low values 1.01 | locus YDL185W, strain tfp1, hits give low values 1 | locus YDL192W, strain arf1, hits give low values 1 | locus YDR001C, strain nth1, hits give low values 0.998 | locus YDR069C, strain doa4, hits give low values 0.944 | locus YDR101C, strain arx1, hits give low values 0.987 | locus YDR150W, strain NUM1, hits give low values 1.01 | locus YDR159W, strain sac3, hits give low values 1 | locus YDR162C, strain NBP2, hits give low values 0.992 | locus YDR195W, strain ref2 0.995 | locus YDR297W, strain sur2, hits give low values 0.995 | locus YDR318W, strain mcm21, hits give low values 0.996 | locus YDR334W, strain swr1, hits give low values 0.987 | locus YDR335W, strain msn5, hits give low values 1 | locus YDR363W, strain ESC2, hits give low values 1.02 | locus YDR388W, hits give low values 0.93 | locus YDR392W, strain spt3, hits give low values 0.996 | locus YDR502C, strain sam2, hits give low values 0.991 | locus YEL003W, strain gim4, hits give low values 0.999 | locus YEL037C, strain rad23, hits give low values 0.993 | locus YEL061C, strain CIN8 (second series), hits give low values 0.998 | locus YEL061C, strain CIN8, hits give low values 1.01 | locus YER002W, strain NOP16, hits give low values 1 | locus YER015W, strain faa2, hits give low values 0.997 | locus YER016W, strain bim1, hits give low values 0.992 | locus YER110C, hits give low values 0.994 | locus YER111C, strain swi4, hits give low values 0.981 | locus YER155C, strain BEM2 (second series), hits give low values 1.01 | locus YER155C, strain BEM2, hits give low values 1.01 | locus YER167W, strain BCK2, hits give low values 1.01 | locus YFR010W, strain ubp6, hits give low values 0.972 | locus YGL078C, strain dbp3, hits give low values 0.99 | locus YGL086W, strain mad1, hits give low values 1 | locus YGL167C, strain pmr1, hits give low values 0.987 | locus YGL173C, strain kem1, hits give low values 0.982 | locus YGL227W, strain vid30, hits give low values 0.982 | locus YGL240W, strain doc1, hits give low values 0.975 | locus YGL248W, strain PDE1, hits give low values 1.02 | locus YGL253W, strain hxk2, hits give low values 0.977 | locus YGR078C, strain PAC10, hits give low values 0.948 and 0.983 | locus YGR135W, strain pre9, hits give low values 0.986 | locus YGR229C, strain SMI1, hits give low values 0.949 | locus YGR252W, strain gcn5, hits give low values 0.923 | locus YHR013C, strain ard1, hits give low values 0.922 | locus YHR027C, strain rpn1, hits give low values 0.991 | locus YHR030C, strain SLT2, hits give low values 1.01 and 1 | locus YHR079C, strain IRE1 (second series), hits give low values 0.997 | locus YHR079C, strain IRE1, hits give low values 1.03 | locus YHR094C, strain hxt1, hits give low values 1 | locus YHR129C, strain ARP1, hits give low values 1.02 | locus YHR142W, strain chs7, hits give low values 0.992 | locus YHR200W, strain rpn10, hits give low values 0.993 | locus YIL066C, strain RNR3, hits give low values 1.01 | locus YIL073C, strain SPO22, hits give low values 1.25 | locus YIL125W, strain kgd1, hits give low values 0.997 | locus YIR030C, strain dcg1, hits give low values 1 | locus YJL092W, strain hpr5, hits give low values 0.986 | locus YJL095W, strain BCK1 (second series), hits give low values 0.992 | locus YJL095W, strain BCK1, hits give low values 0.99 and 0.988 | locus YJL115W, strain asf1, hits give low values 0.993 | locus YJL129C, strain trk1, hits give low values 1.01 | locus YJL134W, strain LCB3, hits give low values 1 | locus YJL154C, strain vps35, hits give low values 1.01 | locus YJL164C, strain tpk1, hits give low values 0.987 | locus YJL166W, strain qcr8, hits give low values 0.99 | locus YJL168C, strain set2, hits give low values 0.993 | locus YJL187C, strain SWE1 (second series), hits give low values 1.02 | locus YJL187C, strain SWE1, hits give low values 0.986 | locus YJR043C, strain POL32, hits give low values 1 | locus YJR066W, strain TOR1, hits give low values 0.988
